Laboratory results: PubChem BioAssay
Activity calls are given as the source filed them. Unless noted, no rule for the calls is given here.

What was measured:
[1] = anti-His antibody binders, primary screen, artefact control for SMM control protein annotation, biochemical, small-molecule microarray, 635 nm fluorescence (AID 1128); details: anti-His Alexa647 antibody binding, higher = more signal;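 also: score merges feature fluorescence with signal-to-noise for each printed compound spot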
[2] = system: Human papillomavirus type 1a E7 protein (residues 1-88); assay: HPV1a E7 small-molecule binders, primary screen, biochemical, small-molecule microarray, residues 1-88, 635 nm (AID 1129); details: small-molecule microarray binding, fluorescence 635 nm; higher = more signal
[3] = target: Focal adhesion kinase 1 (Homo sapiens) (UniProt Q05397); assay: small-molecule microarray binders of FAK, primary screen, biochemical, 635/667 nm fluorescence, BSA, DTT (AID 1130); details: PTK2 binding, 635 nm fluorescence, higher = more signal;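 also: composite of spot emission at 667 nm and signal to noise over triplicate slides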
Sequence of Focal adhesion kinase 1 (Homo sapiens) (Q05397 whole entry, looked up): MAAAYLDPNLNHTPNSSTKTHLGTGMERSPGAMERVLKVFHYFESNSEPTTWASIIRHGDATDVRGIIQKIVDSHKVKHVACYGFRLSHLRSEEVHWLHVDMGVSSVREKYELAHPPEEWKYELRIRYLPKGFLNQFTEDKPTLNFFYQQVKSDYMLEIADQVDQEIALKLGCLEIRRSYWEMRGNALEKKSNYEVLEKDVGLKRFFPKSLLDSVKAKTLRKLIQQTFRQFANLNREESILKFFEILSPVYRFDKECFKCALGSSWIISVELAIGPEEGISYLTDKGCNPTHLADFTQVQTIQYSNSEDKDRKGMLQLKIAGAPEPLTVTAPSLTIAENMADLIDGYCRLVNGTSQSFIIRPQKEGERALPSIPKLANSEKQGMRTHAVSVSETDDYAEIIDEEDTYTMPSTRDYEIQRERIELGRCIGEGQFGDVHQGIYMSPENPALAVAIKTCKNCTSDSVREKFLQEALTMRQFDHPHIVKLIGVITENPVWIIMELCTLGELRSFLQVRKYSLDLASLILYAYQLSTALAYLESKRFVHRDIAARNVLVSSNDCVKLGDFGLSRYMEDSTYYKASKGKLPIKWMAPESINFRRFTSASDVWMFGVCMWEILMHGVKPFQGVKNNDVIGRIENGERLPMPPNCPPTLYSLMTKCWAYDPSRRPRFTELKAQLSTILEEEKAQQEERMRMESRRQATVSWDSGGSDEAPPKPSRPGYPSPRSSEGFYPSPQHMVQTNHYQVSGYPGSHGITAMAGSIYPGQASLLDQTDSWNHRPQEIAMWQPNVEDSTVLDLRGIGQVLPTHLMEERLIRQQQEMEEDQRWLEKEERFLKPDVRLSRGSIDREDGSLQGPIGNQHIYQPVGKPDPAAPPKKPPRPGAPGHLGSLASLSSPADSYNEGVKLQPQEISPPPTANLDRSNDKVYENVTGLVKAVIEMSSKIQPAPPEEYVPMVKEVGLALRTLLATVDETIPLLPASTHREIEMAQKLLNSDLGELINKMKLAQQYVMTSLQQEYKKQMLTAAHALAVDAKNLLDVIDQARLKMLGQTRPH

[4] = system: Fibrinogen (Alexa647-labelled); assay: fibrinogen binders on compound microarrays, profiling panel, artefact control for SMM control-protein annotation, biochemical, small-molecule microarray, 635/667 nm fluorescence (AID 1131); details: fibrinogen-A647 binding fluorescence, higher = more signal;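 also: z-score merges 667 nm fluorescence with per-spot signal-to-noise over triplicate slides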
[5] = target: Follistatin (Homo sapiens) (UniProt P19883); assay: follistatin binders on small-molecule microarrays, primary screen, biochemical, small-molecule microarray, 635/667 nm fluorescence (AID 1132); details: FST binding, 635 nm fluorescence, higher = more signal
Sequence of Follistatin (Homo sapiens) (P19883 whole entry, looked up): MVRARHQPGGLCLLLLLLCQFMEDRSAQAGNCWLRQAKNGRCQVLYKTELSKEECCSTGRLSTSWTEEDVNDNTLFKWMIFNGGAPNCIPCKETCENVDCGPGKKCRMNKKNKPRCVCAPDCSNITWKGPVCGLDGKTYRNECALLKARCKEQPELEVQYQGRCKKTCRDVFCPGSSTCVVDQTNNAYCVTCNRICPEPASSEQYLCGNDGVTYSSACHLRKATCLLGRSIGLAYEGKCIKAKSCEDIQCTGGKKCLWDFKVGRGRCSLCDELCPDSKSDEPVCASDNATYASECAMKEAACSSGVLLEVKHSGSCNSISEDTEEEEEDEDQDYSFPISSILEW

[6] = target: Fibroblast growth factor 2 (Homo sapiens) (UniProt P09038); assay: FGF2 binders on small-molecule microarrays, primary screen, biochemical, small-molecule microarray, 635/667 nm fluorescence (AID 1133); details: small-molecule microarray binding, FGF2, fluorescence 635/667; higher = more signal
Sequence of Fibroblast growth factor 2 (Homo sapiens) (P09038 whole entry, looked up): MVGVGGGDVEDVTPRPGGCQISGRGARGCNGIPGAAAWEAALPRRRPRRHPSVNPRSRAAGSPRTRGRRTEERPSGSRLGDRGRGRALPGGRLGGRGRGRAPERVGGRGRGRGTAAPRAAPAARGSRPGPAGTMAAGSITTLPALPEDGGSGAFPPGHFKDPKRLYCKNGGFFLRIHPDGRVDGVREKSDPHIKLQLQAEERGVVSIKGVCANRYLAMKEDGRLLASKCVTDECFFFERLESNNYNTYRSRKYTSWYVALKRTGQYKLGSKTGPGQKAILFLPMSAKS

[7] = mitochondrial membrane potential change in A549 cells, profiling panel, cell-based, JC-1 fluorescence, basal, 24 h, 100 nL (AID 1138); details: higher = more signal;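 also: A549 lung adenocarcinoma cells under basal conditions with no added stimulus; test concentration not given here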
Lefty1 = Lefty1 binders on small-molecule microarrays, primary screen, biochemical, small-molecule microarray, 635/667 nm fluorescence (AID 1139); details: small-molecule microarray binding, fluorescence 635/667; higher = more signal
[8] = system: wheat germ agglutinin (Triticum aestivum), Alexa647-labelled; assay: wheat germ agglutinin binders on compound microarrays, profiling panel, artefact control for SMM control-protein annotation, biochemical, small-molecule microarray, 635/667 nm fluorescence (AID 1140); details: WGA-A647 binding, 635 nm fluorescence, higher = more signal;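 also: score merges 667 nm feature emission with signal to noise over triplicate slides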
[9] = target: Luciferin 4-monooxygenase (Photinus pyralis) (UniProt P08659); assay: firefly luciferase enzyme inhibitors, primary screen, biochemical, luminescence, purified enzyme, 2006 set (AID 1141); details: SteadyGlo luminescence, 30 min, higher = more signal, called active from +8 up or from −8 down;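 also: cell-free assay with purified firefly luciferase at 100 ng per well in PBS; test concentration not given here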
Sequence of Luciferin 4-monooxygenase (Photinus pyralis) (P08659 whole entry, looked up): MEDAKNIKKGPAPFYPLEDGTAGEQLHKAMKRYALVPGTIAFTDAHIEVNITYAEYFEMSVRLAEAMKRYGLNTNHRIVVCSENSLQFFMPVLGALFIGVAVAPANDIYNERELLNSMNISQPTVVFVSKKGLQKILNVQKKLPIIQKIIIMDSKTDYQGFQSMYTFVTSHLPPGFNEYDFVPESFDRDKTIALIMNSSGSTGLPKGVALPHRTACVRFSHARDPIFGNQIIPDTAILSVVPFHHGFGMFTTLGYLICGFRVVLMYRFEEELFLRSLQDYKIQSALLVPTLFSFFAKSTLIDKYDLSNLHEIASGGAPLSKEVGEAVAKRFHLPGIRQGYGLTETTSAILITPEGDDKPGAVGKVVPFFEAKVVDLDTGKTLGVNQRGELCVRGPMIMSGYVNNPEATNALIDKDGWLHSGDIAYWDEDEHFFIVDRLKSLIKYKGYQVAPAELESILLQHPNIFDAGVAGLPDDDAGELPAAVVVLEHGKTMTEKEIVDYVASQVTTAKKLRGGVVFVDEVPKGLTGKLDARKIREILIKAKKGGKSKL

[10] = system: Wnt5a (protein binding on small-molecule microarray); assay: Wnt5a binders on small-molecule microarray, primary screen, biophysical, 635/667 nm fluorescence (AID 1142); details: 635 nm fluorescence, higher = more signal;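 also: fluorescence read at 667 nm with signal to noise per printed feature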
[11] = cell viability in Huh7 cells, primary screen, cytotoxicity control for HCV replication inhibitor project, CellTiter-Glo luminescence, basal, 48 h (AID 1143); details: Huh7 HCV replicon, higher = more signal, called active from +8 up or from −8 down;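 also: Huh7 hepatoma cells carrying a hepatitis C replication reporter with no stimulus; test concentration not given here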
[12] = P. aeruginosa biofilm formation inhibitors, primary screen, PAO1 strain, BacTiter-Glo luminescence, LB-PBS (AID 1144); details: 12 h, higher = more signal
[13] = CREB reporter modulators without forskolin, primary screen, cell-based, PC12, CRE-LacZ reporter, unstimulated (AID 1145); details: no forskolin, luminescence, 4.5 h, higher = more signal, called active from +8 up or from −8 down
[14] = CREB reporter modulators under forskolin, primary screen, cell-based, PC12, CRE-LacZ reporter, forskolin-stimulated (AID 1146); details: luminescence, 4.5 h, higher = more signal, called active from +8 up or from −8 down;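 also: PC12 cells with 6xCRE LacZ reporter stimulated by forskolin 10 µM; beta-galactosidase reporter signal reflecting CREB driven transcription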
[15] = target: Streptavidin (Streptomyces avidinii) (UniProt P22629); assay: streptavidin binders on small-molecule microarray, primary screen, artefact control for SMM compound annotation, biophysical, 635/667 nm fluorescence (AID 1147); details: streptavidin binding, higher = more signal;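 also: signal reflects streptavidin binding to arrayed compounds as a control protein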
Sequence of Streptavidin (Streptomyces avidinii) (P22629 whole entry, looked up): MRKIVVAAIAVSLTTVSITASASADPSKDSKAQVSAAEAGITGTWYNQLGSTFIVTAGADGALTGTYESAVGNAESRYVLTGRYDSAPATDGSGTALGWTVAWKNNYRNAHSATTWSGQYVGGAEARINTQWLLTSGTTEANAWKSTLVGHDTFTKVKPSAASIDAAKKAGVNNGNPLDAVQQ

[16] = small-molecule binders of probe aInhba, primary screen, biochemical, small-molecule microarray, 635/667 nm fluorescence (AID 1148); details: higher = more signal;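 also: score merges 667nm spot fluorescence with signal-to-noise for antibody binding to printed compounds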
Torsin-1A (Homo sapiens) [17] = target: Torsin-1A (Homo sapiens) (UniProt O14656); assay: torsin A binders from cell lysate, primary screen, small-molecule microarray, wild-type, 635/667 nm (AID 1149); details: COS7 hTOR1A-WT lysate, 635 nm fluorescence, higher = more signal
Sequence of Torsin-1A (Homo sapiens) (O14656 whole entry, looked up): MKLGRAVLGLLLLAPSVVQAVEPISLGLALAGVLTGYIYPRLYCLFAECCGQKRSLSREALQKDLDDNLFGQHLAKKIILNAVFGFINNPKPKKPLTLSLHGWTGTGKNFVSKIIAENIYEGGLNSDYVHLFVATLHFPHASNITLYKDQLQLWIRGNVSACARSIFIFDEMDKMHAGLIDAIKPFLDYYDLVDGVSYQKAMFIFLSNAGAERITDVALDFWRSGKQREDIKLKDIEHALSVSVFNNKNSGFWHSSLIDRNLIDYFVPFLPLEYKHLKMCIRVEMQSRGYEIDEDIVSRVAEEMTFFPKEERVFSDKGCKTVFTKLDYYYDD

Torsin-1A (Homo sapiens) [18] = target: Torsin-1A (Homo sapiens) (UniProt O14656); assay: small-molecule binders of mutant TOR1A in lysate, primary screen, cell lysate, small-molecule microarray, COS7 lysate, 635/667 nm fluorescence (AID 1150); details: COS7 hTOR1A mutant lysate, 635 nm fluorescence, higher = more signal;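 also: score pools 667 nm emission and signal to noise measuring lysate protein binding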
[19] = system: Sonic hedgehog protein (Shh); assay: small-molecule binders of Shh protein, primary screen, biochemical, small-molecule microarray, 635/667 nm fluorescence (AID 1151); details: small-molecule microarray binding, 635 nm fluorescence; higher = more signal;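 also: Shh protein binding to compounds spotted on small-molecule microarray slides; score combines spot fluorescence intensity with signal-to-noise across triplicate slides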

| Compound | composite z-score [1] | composite z-score [2] | composite z-score [3] | composite z-score [4] | composite z-score [5] | composite z-score [6] | z-score [7] | composite z-score (Lefty1) | composite z-score [8] | z-score [9] | composite z-score [10] | z-score [11] | z-score [12] | z-score [13] | z-score [14] | composite z-score [15] | composite z-score [16] | composite z-score (Torsin-1A (Homo sapiens) [17]) | composite z-score (Torsin-1A (Homo sapiens) [18]) | composite z-score [19] |
| --- | --- | --- | --- | --- | --- | --- | --- | --- | --- | --- | --- | --- | --- | --- | --- | --- | --- | --- | --- | --- |
| CC(C)C[C@@H]1NC(=O)[C@H]2C[C@@H](C(=O)NCCCCCCN(C)C)[C@@H](c3ccc(O)cc3)N2C1=O | 2.44 | 0.977 | 0.34 | 0.357 | 1.35 | 1.29 | -0.0361 | 1.19 | 0.115 | -0.263 (inactive) | 0.836 | -0.29 (inactive) | -0.041 (inactive) | -0.398 (inactive) | 0.425 (inactive) | 0.189 | -0.147 | 1.47 | 1.52 | 1.97 |
| CN1C(=O)C2C=CC(C(O)C3CCCCC3)N(Nc3ccc([N+](=O)[O-])cc3[N+](=O)[O-])C2C1=O (stereo not given) | 1.08 | 1.25 | 0.622 | 1.02 | 1.07 | 0.0734 | 1.37 | 0.182 | 0.497 | 0.799 (inactive) | 0.326 | 0.729 (inactive) | 1.17 (inactive) | 0.626 (inactive) | 1.37 (inactive) | 1.2 | -0.024 | 1.27 | 1.04 | -0.0056 |
| COC(=O)[C@@]1(Cc2ccc(F)cc2)[C@H]2c3cc(C(=O)N4CCCC4)n(Cc4ccc(C)o4)c3C[C@H]2CN1C(=O)c1ccccc1 | 1.69 | 1.07 | 1.05 | 0.952 | 0.4 | -0.708 | 0.821 | 0.181 | 0.794 | -13.4 (active) | 0.709 | -2.77 (inactive) | 0.82 (inactive) | -0.182 (inactive) | -1.19 (inactive) | 1.39 | 0.0108 | 0.19 | 0.322 | -0.704 |
| COc1ccc(C(=O)Nc2ccc(CN3C(=O)[C@@]4(O[C@@H](CCO)[C@H]([Si](C)(C)c5ccc(OC)cc5)[C@H]4C)c4ccccc43)cc2)cc1 | 1.42 | 0.97 | -0.0228 | 0.673 | 1.37 | 1.55 | -1.49 | 1.45 | 0.559 | -0.555 (inactive) | 0.146 | -8.02 (active) | 0.422 (inactive) | 3.11 (inactive) | -1.27 (inactive) | 0.225 | -0.201 | 1.05 | 0.471 | 1.96 |
| CC(C)(C)C(=O)N[C@@H](c1ccc(Cl)cc1)[C@]1(C)C[C@H]1C1CCCCC1 | 0.893 | 1.21 | 1.19 | 1.02 | 0.279 | -0.386 | 2.63 | -0.775 | 0.537 | 0.542 (inactive) | 0.182 | -2.95 (inactive) | -0.153 (inactive) | 0.197 (inactive) | 0.456 (inactive) | 2.44 | 0.634 | 0.895 | 1.18 | -0.546 |
